{"source": "PubChem BioAssay (NCATS)", "note": "Records with an inconclusive call do not appear. Entries that show only a call come without a potency. Calls of active or inactive are those of the source. Calls follow the shape of the dose curve; as a rule, active = well fitted inhibition curve with a large enough effect; inconclusive = small, poorly fitted or top-dose-only effect; inactive = no such curve, though single readings can be large or run the other way. Potency is read from the fitted curve at half-maximal effect."}
{"test_system": "Zika virus NS2B-NS3 protease (linked construct)", "assay": "Primary screen NINDS Rhodamine qHTS for Zika virus inhibitors (AID 1347160); also: nearly all actives have a fitted effect of over 55% in size", "conditions": "purified NS2B-NS3 protease, Rhodamine110 substrate fluorescence; series mostly up to 57.1 µM", "in_short": "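Rhodamine110-peptide cleavage (1.5 µM substrate) by 25 nM linked NS2B-NS3 enzyme at pH 8.0 (Tris, Tween 20), after 15 min RT preincubation with compounds; 15-min fluorescence change normalized to controls and Hill-fitted.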"}
{"molecule": "CC(C)(C)NC[C@H](O)c1ccc(O)cc1Cl", "Potency": "inactive"}
{"molecule": "CC(C)[C@]12O[C@H]1[C@@H]1O[C@]13[C@]1(O[C@H]1C[C@H]1C4=C(CC[C@@]13C)C(=O)OC4)[C@@H]2O", "Potency": "inactive"}
{"molecule": "CN1CCN(c2ccc([N+](=O)[O-])c3no[n+]([O-])c23)CC1", "Potency": "inactive"}
{"molecule": "COC1=C[C@@H]2[C@@H]3Cc4ccc(OC)c(O)c4[C@]2(CCN3C)CC1=O", "Potency": "inactive"}
{"molecule": "CCOC(=O)Nc1ccc(NCc2ccc(F)cc2)cc1N", "Potency": "inactive"}
{"molecule": "CCc1c(C(=O)C(N)=O)c2c(OCC(=O)O)cccc2n1Cc1ccccc1", "Potency": "inactive"}
{"molecule": "O=C(O)CNC(=O)c1c(O)c2ccccc2n(Cc2ccccc2)c1=O", "Potency": "11.2 µM (active)"}
{"molecule": "O=C(NCC1CCOCC1)c1cnc(Nc2ccc(Cl)cc2Cl)nc1C(F)(F)F", "Potency": "inactive"}
{"molecule": "CC(=O)Nc1ccc(OC[C@](C)(O)C(=O)Nc2ccc([N+](=O)[O-])c(C(F)(F)F)c2)cc1", "Potency": "inactive"}
{"molecule": "O=C(N[C@@H](COc1ccc2[nH]c(=O)[nH]c2c1)c1ccccc1)c1cccn(Cc2ccc(F)c(F)c2)c1=O", "Potency": "inactive"}
{"molecule": "CC1(N2CCC(n3c([C@@H]4CCCNC4)nc4ccccc43)CC2)CCCCCCC1", "Potency": "inactive"}
{"molecule": "O=C(Oc1ccc([N+](=O)[O-])cc1)N1CCN(Cc2cccc(Oc3ccccc3)c2)CC1", "Potency": "inactive"}
{"molecule": "CCN(CC)C(=O)c1ccc(C2=CC3(CCNCC3)Oc3cccc(O)c32)cc1", "Potency": "inactive"}
{"molecule": "O=C(Oc1ccc([N+](=O)[O-])cc1)N1CCC(C(O)(c2ccc3c(c2)OCO3)c2ccc3c(c2)OCO3)CC1", "Potency": "inactive"}
{"molecule": "CCNC(=O)CC1N=C(c2ccc(Cl)cc2)c2cc(OC)ccc2-n2c(C)nnc21", "note": "(stereo not drawn)", "Potency": "inactive"}
{"molecule": "CC(C)N(CCNC(=O)CN1CCCC1=O)C(C)C", "Potency": "inactive"}
{"molecule": "CCN1CCN(C(=O)Cc2ccc(Nc3ncc(F)c(Nc4ccc(C(=O)Nc5ccccc5Cl)cc4)n3)cc2)CC1", "Potency": "inactive"}
{"molecule": "COc1ccc(N(C(=O)Oc2c(C)cccc2C)c2ccnc(Nc3ccc(N4CCN(C)CC4)cc3)n2)c(OC)c1", "Potency": "inactive"}
